{"source": "PubChem BioAssay (Tox21)", "note": "Records with an inconclusive call do not appear. Active and inactive are the calls of the source. The call rests on the fitted dose curve; in most records, active means well fitted activation curve with a large enough effect in the signal ratio in the repeat runs, with a control signal flat (not every such curve was filed as active); inconclusive means weak or mixed curves; inactive means flat fitted curve, though single readings scatter; the % refers to the signal ratio. On the % scale 0 is the no-effect control and ±100 the full control effect; potency means the concentration at half of the fitted maximal effect.", "data": [{"test": "qHTS assay for small molecule activators of the heat shock response signaling pathway (AID 743210)", "conditions": "HeLa HSE-bla reporter, beta-lactamase ratio, 5 h; series mostly up to 62.6 µM; activation: at the top concentration", "excerpt": "U.S. Tox21 Program National Center for Advancing Translational Sciences [NCATS] NIH Chemical Genomics Center [NCGC] U.S. Environmental Protection Agency [EPA] National Institutes of Environmental Health Sciences [NIEHS] National Toxicology Program [NTP] U.S. Food and Drug Administration [FDA] Tox21 Assay Overview: Various chemicals, environmental and physiological stress conditions may lead to the activation of heat shock response/ unfolded protein response (HSR/UPR). There are three heat shock transcription factors (HSFs) (HSF-1, -2, and -4) mediating transcriptional regulation of the human HSR. To identify the compounds that activate HSR signaling, HSE-bla HeLa cell line (Invitrogen, Carlsbad, CA, USA) containing a beta-lactamase reporter gene under the control of the heat shock response elements was used to screen the Tox21 10K compound library.\nTox21 Assay Protocol Summary: The CellSensor HSE-bla HeLa cells (Invitrogen, Carlsbad, CA, USA) were dispensed at 1500 cells/6uL/well into 1536-well black wall/clear bottom plates using a Multidrop combi (Thermo Fisher Scientific, Waltham, MA) dispenser. After the assay plates were incubated at 37 C and 5% CO2 overnight, 23 nL of compounds dissolved in DMSO, positive controls or DMSO only was transferred to the assay plate by a Pintool station (Kalypsys, San Diego, CA). The plates were incubated at 37 C for 5 h. After 1 uL of LiveBLAzerTM B/G FRET substrate was added using a Flying Reagent Dispenser (Beckman Coulter, Indianapolis, IN, USA), the plates were incubated at room temperature for 2.5 h, and fluorescence intensity was measured by an Envision plate reader (PerkinElmer, Shelton, CT).", "values": [{"compound": "CCOC(C)=O", "activation": "-1.51% [at 81.1 µM] (inactive)"}, {"compound": "Cc1ccc(CO)cc1", "activation": "-1.25% [at 81.1 µM] (inactive)"}, {"compound": "CC1(C)[C@H](C(=O)O)N2C(=O)C[C@H]2S1(=O)=O", "activation": "-0.875% (inactive)"}, {"compound": "CCn1cc(C(=O)O)c(=O)c2cc(F)c(N3CCNCC3)cc21", "activation": "0.051% (inactive)"}, {"compound": "CNC(=O)c1cnn(-c2nc(N)c3ncn([C@@H]4O[C@H](CO)[C@@H](O)[C@H]4O)c3n2)c1", "activation": "-0.128% (inactive)"}, {"compound": "CCC=CC#N", "activation": "-0.0248% (inactive)"}, {"compound": "CCCCCCCC/C=C\\CCCCCCCCO", "activation": "0.298% (inactive)"}, {"compound": "Cc1ccco1", "activation": "-0.527% (inactive)"}, {"compound": "Clc1ccc(Nc2nnc(Cc3ccncc3)c3ccccc23)cc1", "activation": "2.28% (inactive)"}, {"compound": "OC(CCN1CCCC1)(c1ccccc1)C1CCCCC1", "note": "(stereo not given)", "activation": "-0.325% (inactive)"}, {"compound": "CC1(C)[C@@H](OC(=O)CCC(=O)O)CC[C@]2(C)[C@H]3C(=O)C=C4[C@@H]5C[C@@](C)(C(=O)O)CC[C@]5(C)CC[C@@]4(C)[C@]3(C)CC[C@@H]12", "activation": "3.57% (inactive)"}, {"compound": "CCc1ccccc1", "activation": "0.124% [at 81.1 µM] (inactive)"}, {"compound": "CCCCC(CC)COP(=O)(O)O", "note": "(stereo not given)", "activation": "3.66% [at 81.1 µM] (inactive)"}, {"compound": "COc1ccccc1NC(=O)c1cc2ccccc2cc1O", "Potency": "50.9 µM (active)"}, {"compound": "CN1CCCC(n2nc(Cc3ccc(Cl)cc3)c3ccccc3c2=O)CC1", "note": "(stereo not given)", "activation": "-0.0207% (inactive)"}, {"compound": "CCC1CO1", "note": "(stereo not given)", "activation": "-0.22% (inactive)"}, {"compound": "NCCNCCO", "activation": "-0.353% [at 81.1 µM] (inactive)"}, {"compound": "Nc1cccc2c1CN(C1CCC(=O)NC1=O)C2=O", "note": "(stereo not given)", "activation": "-0.868% (inactive)"}, {"compound": "Cc1cc2c(OCC(CNC(C)(C)C)OC(=O)c3ccccc3)cccc2[nH]1", "note": "(stereo not given)", "activation": "0.935% (inactive)"}, {"compound": "CC(=O)OCCN(CCOC(C)=O)c1ccc(N=Nc2ccc([N+](=O)[O-])cc2C#N)cc1", "activation": "-0.747% (inactive)"}, {"compound": "CC(=O)Nc1cc(S(=O)(=O)O)cc2cc(S(=O)(=O)O)c(N=Nc3ccccc3)c(O)c12", "activation": "-0.401% (inactive)"}, {"compound": "CC(C)=CC(=O)C=C(C)C", "activation": "-1.21% (inactive)"}, {"compound": "CC(=O)NC1(c2cccc(F)c2)CCN(CC[C@@]2(c3ccc(Cl)c(Cl)c3)CN(c3ccccc3)C(=O)CO2)CC1", "activation": "0% (inactive)"}, {"compound": "CC(=O)Nc1ccc(C)cc1C", "activation": "-1.43% (inactive)"}, {"compound": "O=[N+]([O-])c1ccc(Nc2ccc(Nc3ccccc3)c(S(=O)(=O)O)c2)c([N+](=O)[O-])c1", "activation": "-4.2% (inactive)"}, {"compound": "O=c1c(O)c(-c2ccc(O)cc2)oc2cc(O)cc(O)c12", "activation": "0.948% (inactive)"}, {"compound": "O=C(/C=C/c1ccc(O)c(O)c1)O[C@@H]1C[C@@](OC(=O)/C=C/c2ccc(O)c(O)c2)(C(=O)O)C[C@@H](O)[C@@H]1O", "activation": "1.61% (inactive)"}, {"compound": "CCOC(=O)[C@H](CCc1ccccc1)N[C@@H](C)C(=O)N(CC(=O)O)C1Cc2ccccc2C1", "activation": "0.671% (inactive)"}, {"compound": "CC(C)=CCC1C(=O)N(c2ccccc2)N(c2ccccc2)C1=O", "Potency": "28.7 µM (active)"}, {"compound": "Cc1cc(C)c(N)cc1C", "activation": "-0.959% (inactive)"}, {"compound": "OCCOCC#CCOCCO", "activation": "3.87% (inactive)"}, {"compound": "CCCCCCCCN", "activation": "-0.521% (inactive)"}, {"compound": "Nc1ncnc2c1ncn2[C@H]1CC[C@@H](CO)O1", "activation": "-1.79% [at 81.1 µM] (inactive)"}, {"compound": "Cc1cc(O)ccc1O", "activation": "-0.372% [at 81.1 µM] (inactive)"}, {"compound": "c1ccc2c(c1)CCc1ccccc1N2", "Potency": "inactive"}, {"compound": "CN1C[C@H](C(=O)N[C@]2(C)O[C@@]3(O)[C@@H]4CCCN4C(=O)[C@H](Cc4ccccc4)N3C2=O)C[C@@H]2c3cccc4[nH]cc(c34)C[C@H]21", "activation": "0.1% (inactive)"}, {"compound": "CN(C)CCN1C(=O)c2ccccc2N(C)c2ccccc21", "activation": "0.757% (inactive)"}, {"compound": "CC1CC(C)C(=O)C1=O", "note": "(stereo not given)", "activation": "0.178% (inactive)"}, {"compound": "C[C@]1(Cn2ccnn2)[C@H](C(=O)O)N2C(=O)C[C@H]2S1(=O)=O", "activation": "-0.675% (inactive)"}, {"compound": "N#CCCN(CCO)CCO", "activation": "-0.392% (inactive)"}]}]}
